In PubChem BioAssay AID1159580 (chemical genetic matrix, 2015):
In all, about 5,500 compounds went through this assay and about 2,000 (36%) were called active. Another 18% or so got no clear call; they are omitted. Cut-off read from the data, not from the text of the source: active = normalized growth mostly below about 0.91 (no sharp cut-off); inconclusive = no clear call, values can overlap the other calls; inactive = mostly above about 0.92. Some of the results follow.

Experiment: chemical genetic growth profiling, strain panel (AID 1159580);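 note: tested at 20 µM; growth read once vehicle control cultures reached saturation at 30 °C; 1 = growth at the plate median or of vehicle wells; lower values mean less growth of the strain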
Conditions: growth OD

Measured: normalized growth

C1CCN(CCC2CCCCN2)CC1 (stereo not drawn)
inactive: S. cerevisiae deletion strains, locus YAL013W, strain DEP1, hits give low values 0.999 | S. cerevisiae deletion strains, locus YBR229C, strain ROT2, hits give low values 1.01 | S. cerevisiae deletion strains, locus YDL101C, strain DUN1, hits give low values 0.995 | S. cerevisiae deletion strains, locus YDL134C, strain PPH21, hits give low values 1 | S. cerevisiae deletion strains, locus YDR150W, strain NUM1, hits give low values 0.936 | S. cerevisiae deletion strains, locus YEL061C, strain CIN8, hits give low values 1.02 | S. cerevisiae deletion strains, locus YGR078C, strain PAC10, hits give low values 1 | S. cerevisiae deletion strains, locus YHR030C, strain SLT2, hits give low values 1.08 | S. cerevisiae deletion strains, locus YHR087W, strain rtc3, hits give low values 1 | S. cerevisiae deletion strains, locus YJR043C, strain POL32, hits give low values 1 | S. cerevisiae deletion strains, locus YJR075W, strain HOC1, hits give low values 0.998 | S. cerevisiae deletion strains, locus YKL190W, strain CNB1, hits give low values 0.998 | S. cerevisiae deletion strains, locus YLR039C, strain RIC1, hits give low values 1.01 | S. cerevisiae deletion strains, locus YLR058C, strain SHM2 (second series), hits give low values 1.01 | S. cerevisiae deletion strains, locus YLR085C, strain ARP6, hits give low values 1.01 | S. cerevisiae deletion strains, locus YLR262C, strain YPT6, hits give low values 1 | S. cerevisiae deletion strains, locus YML094W, strain GIM5, hits give low values 1.01 | S. cerevisiae deletion strains, locus YMR219W, strain ESC1, hits give low values 1 | S. cerevisiae deletion strains, locus YMR263W, strain SAP30, hits give low values 1.01 | S. cerevisiae deletion strains, locus YNL153C, strain GIM3, hits give low values 1 | S. cerevisiae deletion strains, locus YNL298W, strain CLA4 (second series), hits give low values 0.981 | S. cerevisiae deletion strains, locus YNL322C, strain KRE1, hits give low values 0.995 | S. cerevisiae deletion strains, locus YNR030W, strain Alg12, hits give low values 0.996 | S. cerevisiae deletion strains, locus YOL006C, strain TOP1, hits give low values 0.964 | S. cerevisiae deletion strains, locus YPL055C, strain LGE1, hits give low values 0.967 | S. cerevisiae deletion strains, locus YPL241C, strain CIN2, hits give low values 0.993 | S. cerevisiae deletion strains, locus YPR135W, strain CTF4, hits give low values 1.08 | S. cerevisiae strains, strain wild type, hits give low values 0.996
